Hit rate of the full screen: of about 2,000 compounds, about 190 (9.5%) were called active. About 14% were inconclusive and are not listed.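 Rule for the calls: active = fitted activation curve crossing 40% at a concentration no higher than the sample's top valid tested dose; inconclusive = flat fitted curve at 30% to 70% activation, or poor curve fit; inactive = signal decrease, flat curve within 30%, or the rest.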 A selection follows.
assay: sustained heat shock response element induction – cell-based, mouse, luciferase, cherry-pick, dose, confirmation (AID 602296); conditions: NIH3T3-HGL HSF-1 response element luciferase, 48 h; series mostly up to 26 µM; activation: at the top concentration;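 note: test compounds applied by themselves with no MG132 co-treatment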

activation, inactive:
CCOC(=O)CC(NC(=O)C1c2ccccc2Oc2ccccc21)c1ccccc1Cl (configuration not stated) -4.99%
COc1cccc(-c2c(C#N)c(N)nc3c2c(C)nn3-c2ccccc2)c1O -40.7%
O=C(COC(=O)/C=C/c1cccc([N+](=O)[O-])c1)NCc1ccco1 -2.07%
CN(C)c1ccc(C(CNC(=O)c2ccccc2)c2c[nH]c3ccccc23)cc1 (configuration not stated) -28.5%
CCOC(=O)CC1C(=O)NCCN1S(=O)(=O)c1cc(Cl)c(Cl)cc1Cl (configuration not stated) 9.36%
O=C(CCC1CCCC1)N=C1SC2CS(=O)(=O)CC2N1c1ccccc1F (configuration not stated) 0.463%
S=c1nc(SCc2ccccc2)[nH]c2ccccc12 2.98%
O=C(Nc1ccc(OCC(F)(F)C(F)F)c(C(F)(F)F)c1)c1ccccc1O -78.6%
CC(C)N(Cc1ccccc1)C(=O)COC(=O)/C=C/c1cnc2ccccc2n1 10.3%
CCN(CCCNC(=O)CCCN1C(=O)COc2ccc(C)cc21)c1cccc(C)c1 -34.6%
Cc1ccc(C)c(NC(=O)CS(=O)(=O)c2cn(C)c3ccccc23)c1 -5.97%
Cc1ccc(NC2OC(CO)C(O)C2O)cc1[N+](=O)[O-] (configuration not stated) 5.31%
COc1cccc(/C=N/Nc2ccc([N+](=O)[O-])cn2)c1O -99.1%
CCCC(=O)O/N=C(\c1ccccc1)c1ccncc1 -17.2%
COc1ccc(C)cc1NC(=O)CSc1nnc(COc2ccc(Cl)cc2)n1Cc1ccco1 -95.2%
Cc1nc2ccccc2n1CC(O)COCC1CC=CCC1 (configuration not stated) -34.1%
Cc1cccc(-[n+]2c(C)cc(C)c3c(=O)[nH]c(=O)[nH]c32)c1 2.83%
O=C1CSC(=S)N1/N=C/c1cccc(C(F)(F)F)c1 19%
CN(C)CCCCNCCCNC(=O)/C=N\O 12.4%
CN(c1cccc(NC(=O)CN(c2cccc(Cl)c2)S(=O)(=O)c2ccc(Cl)cc2)c1)S(C)(=O)=O -55.2%
CC1CN(C(=O)CS(=O)(=O)Cc2ccccc2)CC(C)O1 (configuration not stated) 5.95%
Cc1ccc(C(=O)/C=C/c2cc(Br)cc(Br)c2O)o1 2.94%
Cc1c(-n2cc(C(=O)c3ccccc3O)cc(C#N)c2=O)c(=O)n(-c2ccccc2)n1C 11.6%
O=C(/C=C/c1ccc(Cl)cc1Cl)N(Cc1ccccc1)C1CCS(=O)(=O)C1 (configuration not stated) -14.7%
OCC1(Cc2cccc(C(F)(F)F)c2)CCN(Cc2cc3ccccc3o2)CC1 -20.1%
Cc1ccc(S(=O)(=O)c2c(N)n(-c3ccccc3)c3nc4ccccc4nc23)cc1 8.69%
CN(CC(=O)Nc1ccccc1Cl)CC(=O)Nc1c(F)cccc1F -16%

— PubChem BioAssay AID602296 (Broad Institute, 2012)
